# Data taken from PubChem BioAssay (Tox21).
# Where “and” joins values, the source holds several entries; their conditions need not be identical. Identical values can stand only once. Inconclusive results are not listed. A number with no mark means an inactive call. Calls of active or inactive are those of the source. The call rests on the fitted dose curve; in most records, active means well fitted curve in the direction sought with a large enough effect in the repeat runs; inconclusive means weak or mixed curves; inactive means no such curve, though single readings can be large; an effect the other way counts as inactive or inconclusive.
# Molecular target: Voltage-gated inwardly rectifying potassium channel KCNH2 (Homo sapiens) (UniProt Q12809)
# Sequence (Q12809 whole entry, looked up): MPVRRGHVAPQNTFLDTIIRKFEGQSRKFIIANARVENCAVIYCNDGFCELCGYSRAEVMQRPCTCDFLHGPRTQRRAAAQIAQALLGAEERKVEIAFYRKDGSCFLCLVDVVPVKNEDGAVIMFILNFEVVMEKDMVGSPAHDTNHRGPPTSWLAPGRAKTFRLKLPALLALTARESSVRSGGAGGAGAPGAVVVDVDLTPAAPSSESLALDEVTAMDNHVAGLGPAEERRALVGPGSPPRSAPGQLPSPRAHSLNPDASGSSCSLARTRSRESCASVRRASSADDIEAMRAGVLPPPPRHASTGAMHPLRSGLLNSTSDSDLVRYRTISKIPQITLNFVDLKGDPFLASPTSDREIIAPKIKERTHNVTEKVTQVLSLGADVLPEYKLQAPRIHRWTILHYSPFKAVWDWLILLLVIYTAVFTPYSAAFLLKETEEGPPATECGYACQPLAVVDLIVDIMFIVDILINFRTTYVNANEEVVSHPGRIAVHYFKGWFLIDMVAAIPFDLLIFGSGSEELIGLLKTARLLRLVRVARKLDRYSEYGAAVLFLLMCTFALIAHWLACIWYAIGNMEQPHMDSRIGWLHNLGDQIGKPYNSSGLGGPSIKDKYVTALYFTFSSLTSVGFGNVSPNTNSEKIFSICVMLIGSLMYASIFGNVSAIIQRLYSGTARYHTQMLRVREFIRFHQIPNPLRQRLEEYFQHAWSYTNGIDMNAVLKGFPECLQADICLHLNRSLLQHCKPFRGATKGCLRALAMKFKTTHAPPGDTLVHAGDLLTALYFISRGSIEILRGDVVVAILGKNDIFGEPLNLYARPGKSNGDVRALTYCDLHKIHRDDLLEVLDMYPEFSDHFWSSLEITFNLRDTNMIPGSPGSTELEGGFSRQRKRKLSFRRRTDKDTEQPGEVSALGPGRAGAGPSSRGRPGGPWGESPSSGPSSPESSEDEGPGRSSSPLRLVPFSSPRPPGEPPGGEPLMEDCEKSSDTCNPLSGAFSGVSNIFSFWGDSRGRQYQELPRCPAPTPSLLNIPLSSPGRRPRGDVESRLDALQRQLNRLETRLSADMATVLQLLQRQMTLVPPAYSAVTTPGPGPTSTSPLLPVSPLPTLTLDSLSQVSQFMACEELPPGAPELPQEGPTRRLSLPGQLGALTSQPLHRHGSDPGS
# Assay: Human Ether-a-go-go-Related Gene (hERG) channel small molecule antagonists: fluorescence cell-based qHTS assay (AID 1671200);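 on activity change, negative = inhibition: hERG-expressing U2OS cells given a thallium stimulus after FluxOR II dye loading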
# Conditions: hERG-U2OS cells, FluxOR thallium flux fluorescence; series mostly up to 76.8 µM; activity change, negative = inhibition: at the top concentration
# In short: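 Read-out: thallium influx as a surrogate for potassium, tracked as fluorescence (480 nm ex/540 nm em) every second for 2 min after Stimulus Buffer addition in dye-loaded hERG-U2OS cells.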
# Further: nearly all actives have a fitted effect of over 50% in size.
# On the % scale 0 is the no-effect control and ±100 the full control effect; potency means the concentration at half of the fitted maximal effect.
Compound,"activity change, negative = inhibition",Potency
CC(C)(Cl)[N+](=O)[O-],1.03%,
CC(C)O.CC(C)O.OCCN(CCO)CCO.OCCN(CCO)CCO.[Ti],0.0206%,
CCOP(=S)(OCC)Oc1nc(Cl)c(Cl)cc1Cl,,inactive
ClP(Cl)(Cl)(Cl)Cl,-7.08%,
CC(=O)NC1CCSC1=O (centres undefined),0.333% [at 35.3 µM],
CCOC(=O)COc1cc(-c2nn(C)c(OC(F)F)c2Cl)c(F)cc1Cl,,34.7 µM (active)
COP(=O)(OC)O/C(=C/Cl)c1cc(Cl)c(Cl)cc1Cl,-13.1%,
C=CC[C@]1(O)CC[C@H]2[C@@H]3CCC4=CC(=O)CCC4=C3C=C[C@@]21C,-3.14% [at 35.3 µM],
O=C(O)c1ccccc1C(=O)Nc1cccc2ccccc12,-0.677%,
CO[C@@H]1[C@H](OC(=O)NC(=O)CCl)CC[C@]2(CO2)[C@H]1[C@@]1(C)O[C@@H]1CC=C(C)C,7.85% [at 15.8 µM],
COC(=O)c1cncn1C(C)c1ccccc1 (centres undefined),-1.95% [at 35.3 µM],
Cc1cc(=O)[nH]o1,6.1%,
COC1=CC(=O)O[C@@H](CCc2ccccc2)C1,4.1%,
Cn1cc[n+](C)c1 (tested in a mixture with another compound),8.37%,
N#Cc1cc(I)c(O)c(I)c1,-0.996%,

# Molecular target: Cytochrome P450 3A4 (Homo sapiens) (UniProt P08684)
# Sequence (P08684 whole entry, looked up): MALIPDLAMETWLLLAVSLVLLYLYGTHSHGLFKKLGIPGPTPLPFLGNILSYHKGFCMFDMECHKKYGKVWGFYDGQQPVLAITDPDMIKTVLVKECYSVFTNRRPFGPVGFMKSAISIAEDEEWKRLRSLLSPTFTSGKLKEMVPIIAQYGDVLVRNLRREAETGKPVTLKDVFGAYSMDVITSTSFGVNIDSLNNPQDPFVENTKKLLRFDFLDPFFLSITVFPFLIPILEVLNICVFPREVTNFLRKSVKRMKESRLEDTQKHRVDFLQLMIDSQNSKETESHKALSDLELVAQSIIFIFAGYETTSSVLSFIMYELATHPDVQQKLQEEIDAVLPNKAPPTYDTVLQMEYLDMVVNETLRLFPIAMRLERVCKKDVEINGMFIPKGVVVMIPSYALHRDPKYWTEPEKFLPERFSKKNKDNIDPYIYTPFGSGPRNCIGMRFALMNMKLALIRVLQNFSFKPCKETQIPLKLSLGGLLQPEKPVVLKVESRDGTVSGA
# Assay: Cytochrome P450 Family 3 Subfamily A Member 4 (CYP3A4) small molecule antagonists: luciferase reporter qHTS assay (AID 1671201)
# Conditions: P450-Glo CYP3A4 enzyme, luciferin luminescence, 1 h; series mostly up to 115 µM; activity change, negative = inhibition: at the top concentration
# In short: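 Luminescent readout (RLU) proportional to CYP3A4 activity, from luciferin generated off a proluciferin substrate. Enzyme–substrate mix plus compound 10 min at room temp, NADPH regeneration 1 h, detection reagent 20 min.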
Compound,"activity change, negative = inhibition",Potency
C[C@]12CC[C@H]3[C@@H](CCC4=CC(=O)CC[C@@H]43)[C@@H]1CC[C@@H]2OC(=O)CCC1CCCCC1,34% [at 52.9 µM],
CCCCNP(N)(N)=S,-2.32%,
C=CC(C)=O,8.17%,
Clc1cc(C(Cl)(Cl)Cl)cnc1Cl,,8.94 µM (active)
C/C=C/C=O,4.71%,
CC1(C)[C@H](C=C(Cl)Cl)[C@@H]1C(=O)O[C@@H](C#N)c1cccc(Oc2ccccc2)c1,75.4%,
Cc1c(F)c(F)c(COC(=O)C2C(/C=C(\Cl)C(F)(F)F)C2(C)C)c(F)c1F (centres undefined),-15.4%,
Nc1nc(N)nc(N)n1,12.1%,
CCOS(C)(=O)=O,1.11%,
O=C(CBr)OCc1ccccc1,0.201%,
CC[C@H]1C[C@H]2[C@@H]3CCC4=CC(=O)CC[C@@H]4[C@H]3CC[C@]2(C)[C@H]1O,-25.1% [at 52.9 µM],
O=Cc1ccc2c(c1)OCO2,4.31%,
COC(=O)C(Br)CBr (centres undefined),4.47%,
C=COC(C)=O,16.3%,
CC1C(=O)C[C@]2(C(C)C)C[C@H]12 (some centres undefined),-18.4%,
Brc1ccccc1,6.09%,
CO/N=C(/C(=O)OC)c1ccccc1COc1ccccc1C,9.82%,
CC(C)(Cl)[N+](=O)[O-],138%,
CC(C)O.CC(C)O.OCCN(CCO)CCO.OCCN(CCO)CCO.[Ti],10.2%,
CCOP(=S)(OCC)Oc1nc(Cl)c(Cl)cc1Cl,,1.13 µM (active) and 2 µM (active)
CC(=O)NC1CCSC1=O (centres undefined),10.2% [at 52.9 µM],
COP(=O)(OC)O/C(=C/Cl)c1cc(Cl)c(Cl)cc1Cl,58%,
CC1(C)CCC(Cc2ccc(Cl)cc2)C1(O)Cn1cncn1 (centres undefined),,0.0317 µM (active)
CO[C@@H]1[C@H](OC(=O)NC(=O)CCl)CC[C@]2(CO2)[C@H]1[C@@]1(C)O[C@@H]1CC=C(C)C,,7.74 µM (active)
COC(=O)c1cncn1C(C)c1ccccc1 (centres undefined),,0.309 µM (active)
Cc1cc(=O)[nH]o1,3.01%,
COC1=CC(=O)O[C@@H](CCc2ccccc2)C1,-3.78%,
Cn1cc[n+](C)c1 (tested in a mixture with another compound),2.33%,
N#Cc1cc(I)c(O)c(I)c1,199%,
